Among the data in PubChem BioAssay (NCATS) are activity change, negative = inhibition, outcome and Potency values, retold here.

A short description of test [1]: NFAT Signaling Pathway (AID 444; active = well fitted curve in either direction with a large enough effect, not every such curve was filed as active;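 note: carbachol stimulus at about its EC50 of 1 µM final; % is set by controls: 0 for no effect and ±100 for the full control effect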). As to conditions: Jurkat NFAT-bla M1, carbachol, beta-lactamase ratio, 5 h; at 17.2 µM (top of the series) unless noted. The procedure, abridged:
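Read-out: CCF4 FRET ratio (460 nm/530 nm) after 1 h RT dye loading, used for %activity and AC50 from titration series. Cells: Jurkat NFAT-β-lactamase/M1 line, treated with compound plus 1 uM carbachol for 5 h, 37 °C.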

For test [2], the target named is Mitogen-activated protein kinase 10 (Mus musculus) (UniProt Q61831). The test is described as follows: JNK3 AlphaScreen Assay (AID 530; active = well fitted curve in either direction with a large enough effect, not every such curve was filed as active;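 note: kinase came from lysate of stimulated human HepG2 cells; signal reports phosphorylation of biotinylated GST-cJun 1-79 at Ser73 with 10 µM ATP; % is set by controls: 0 for no effect and ±100 for the full control effect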). The procedure, abridged:
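Compound titrations were preincubated 15 minutes at room temperature with substrate, antibody and pre-activated JNK3-containing HepG2 lysate. Reactions were started with 10 uM ATP and stopped with EDTA-containing bead buffer for AlphaScreen detection.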
Background: Bead proximity is the source of the signal in Alpha formats.

The target in test [3] is 3',5'-cyclic-AMP phosphodiesterase 4B (Homo sapiens) (UniProt Q07343). Description: qHTS Assay for Inhibitors of PDE-IV (AID 607; active = well fitted activation curve with a large enough effect in the main read-out, with a control signal flat, not every such curve was filed as active; note: % of control where 0% means no effect). The procedure, abridged:
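Live HEK293 cells with a modified cyclic nucleotide-gated (CNG) channel report intracellular cAMP via membrane-potential dye fluorescence (ex 535/em 590 nm). Endogenous PDE-IV was targeted. Compounds were tested at up to 22.9 uM final; RO 20-1724 100 uM served as control.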
(In qHTS, concentration-response curves come from the screen itself.)

In test [4] the target is Guanine nucleotide-binding protein G(i) subunit alpha-1 (Homo sapiens) (UniProt P63096). The test is described as follows: qHTS Assay for Inhibitors of RGS12 GoLoco Motif Activity (Green Fluorophore) (AID 879).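 Note: 0% = labeled peptide with Gαi1 and full inhibition = labeled peptide alone without protein; negative values mean loss of peptide binding seen as reduced polarization.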 The procedure, abridged:
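Fluorescence polarization assay: 50 nM Gαi1 with 10 nM FITC-labeled RGS12 GoLoco peptide in 10 mM Tris pH 7.5, 150 mM NaCl, 0.1 mM GDP, 0.05% NP40, 10 min at room temperature with compound.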

Test [5] can be described thus: qHTS Assay for Identification of Small Molecule Agonists for Thrombopoietin (TPO) Signaling Pathway (AID 917). Note: % is set by controls: 0 for no effect and ±100 for the full control effect. The procedure, abridged:
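Murine Ba/F3 cells expressing human TPO receptor and GPIIb-promoter luciferase, IL-3-starved overnight, given compound plus TPO at 26 pM (EC50). After 24 h at 37 C, 5% CO2, luminescence read.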

Test [6] deals with Pyruvate kinase (Leishmania mexicana) (UniProt Q27686). Description: qHTS Validation Assay for Inhibitors of Leishmania Mexicana Pyruvate Kinase (AID 945).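 Note: 0% = DMSO only neutral control wells.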 The procedure, abridged: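 qHTS eight-point titrations against 0.2 nM LmPYK (E451W) in imidazole buffer pH 7.2 with 0.5 mM PEP, 0.1 mM ADP; 1 h, room temperature. Readout: PKLight luminescence, normalized to neutral DMSO wells.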
Pyruvate kinase (Leishmania mexicana), sequence (Q27686 2-499 E452W): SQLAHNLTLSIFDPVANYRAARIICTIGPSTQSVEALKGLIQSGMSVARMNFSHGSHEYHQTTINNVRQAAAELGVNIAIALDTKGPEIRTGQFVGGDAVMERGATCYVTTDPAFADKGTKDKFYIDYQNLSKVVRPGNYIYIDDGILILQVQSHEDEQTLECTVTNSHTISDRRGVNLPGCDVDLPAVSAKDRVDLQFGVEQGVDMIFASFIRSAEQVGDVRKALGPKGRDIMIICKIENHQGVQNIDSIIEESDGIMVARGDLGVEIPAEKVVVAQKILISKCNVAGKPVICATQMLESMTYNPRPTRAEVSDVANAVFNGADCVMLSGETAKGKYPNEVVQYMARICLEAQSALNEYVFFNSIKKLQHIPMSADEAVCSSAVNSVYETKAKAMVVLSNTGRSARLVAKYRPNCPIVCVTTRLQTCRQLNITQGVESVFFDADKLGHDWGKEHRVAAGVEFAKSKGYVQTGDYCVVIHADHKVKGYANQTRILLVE

The target in test [7] is Pyruvate kinase PKM (Homo sapiens) (UniProt P14618). The test is described as follows: qHTS Assay for Activators of Human Muscle Pyruvate Kinase (AID 954; active = well fitted curve in the direction sought with a large enough effect, not every such curve was filed as active;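 note: 0% = uninhibited enzyme and -100% = no enzyme or full thiadiazolimine inhibition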). The procedure, abridged: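 Enzyme was run at intermediate activity so both inhibitors and activators could be detected. ATP formed from ADP and PEP by 0.1 nM human PKM2 during a 1 h room-temperature incubation was quantified by coupled luciferase luminescence.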
Pyruvate kinase PKM (Homo sapiens), sequence (P14618 whole entry, looked up): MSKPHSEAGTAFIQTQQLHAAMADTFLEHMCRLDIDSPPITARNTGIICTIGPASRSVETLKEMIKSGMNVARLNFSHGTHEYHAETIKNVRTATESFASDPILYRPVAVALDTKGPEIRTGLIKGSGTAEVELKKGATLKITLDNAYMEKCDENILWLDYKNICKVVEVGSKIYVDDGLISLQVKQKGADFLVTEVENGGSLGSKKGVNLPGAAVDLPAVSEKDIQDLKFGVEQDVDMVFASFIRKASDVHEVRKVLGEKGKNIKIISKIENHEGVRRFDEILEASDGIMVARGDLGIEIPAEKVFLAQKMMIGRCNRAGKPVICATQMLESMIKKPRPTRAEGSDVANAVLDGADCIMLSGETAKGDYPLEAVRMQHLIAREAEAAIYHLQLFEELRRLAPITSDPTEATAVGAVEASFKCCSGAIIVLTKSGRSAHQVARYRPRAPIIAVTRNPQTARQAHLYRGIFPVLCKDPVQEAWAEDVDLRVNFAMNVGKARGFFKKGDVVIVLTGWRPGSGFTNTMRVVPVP

For test [8], the target named is Alpha-galactosidase (Coffea arabica) (UniProt Q42656). The test is described as follows: Counterscreen for Glucocerebrosidase Inhibitors: qHTS Assay for Coffee Bean alpha-Galactosidase at pH 4.5 (AID 957).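 Note: plate controls were enzyme alone for no effect and no enzyme for full effect.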 The procedure, abridged: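 Coffee bean alpha-galactosidase 2 nM, substrate 4-MU-alpha-Gal 80 uM, pH 4.5 citrate/Tween-20, 20 min RT. Cpd titration 0.7 nM–77 uM. Stop pH 10, fluorescence 365/440 nm; Hill-equation AC50.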
Alpha-galactosidase (Coffea arabica), sequence (Q42656 whole entry, looked up): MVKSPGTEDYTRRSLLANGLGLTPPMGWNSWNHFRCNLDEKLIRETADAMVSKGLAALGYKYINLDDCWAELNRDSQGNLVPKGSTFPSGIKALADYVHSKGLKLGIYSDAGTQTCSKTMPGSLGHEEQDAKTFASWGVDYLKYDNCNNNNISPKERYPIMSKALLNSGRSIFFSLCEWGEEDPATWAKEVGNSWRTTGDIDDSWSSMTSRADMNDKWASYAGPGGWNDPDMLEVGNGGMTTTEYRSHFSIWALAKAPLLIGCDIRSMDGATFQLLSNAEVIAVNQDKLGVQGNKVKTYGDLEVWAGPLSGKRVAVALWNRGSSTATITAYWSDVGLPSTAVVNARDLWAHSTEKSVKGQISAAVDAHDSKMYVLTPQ
Background: Counterscreens check selectivity or assay interference.

Test [9] deals with Alpha-galactosidase A (Homo sapiens) (UniProt P06280). The test is described as follows: Counterscreen for Glucocerebrosidase Inhibitors: qHTS Assay for Human alpha-Galactosidase at pH 4.5 (AID 992). Note: 0% is about no effect. The procedure, abridged: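 Read-out is 4-methylumbelliferone fluorescence (365 nm excitation, 440 nm emission) after a pH 10 NaOH/glycine stop. Reactions held 2 nM enzyme and 80 uM substrate at pH 4.5 for 20 min at room temperature.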
Alpha-galactosidase A (Homo sapiens), sequence (P06280 whole entry, looked up): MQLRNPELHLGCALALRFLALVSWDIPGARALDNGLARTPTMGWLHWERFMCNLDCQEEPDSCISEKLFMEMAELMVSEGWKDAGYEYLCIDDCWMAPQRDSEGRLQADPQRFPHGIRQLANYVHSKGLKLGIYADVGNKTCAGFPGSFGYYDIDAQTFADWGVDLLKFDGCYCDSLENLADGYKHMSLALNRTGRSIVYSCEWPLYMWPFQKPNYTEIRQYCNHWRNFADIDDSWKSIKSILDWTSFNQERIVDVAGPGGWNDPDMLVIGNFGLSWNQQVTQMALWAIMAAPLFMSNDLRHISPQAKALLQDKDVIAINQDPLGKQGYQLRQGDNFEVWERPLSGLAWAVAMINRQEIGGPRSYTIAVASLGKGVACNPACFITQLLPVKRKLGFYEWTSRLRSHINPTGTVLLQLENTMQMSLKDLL

For test [10], the target named is alpha-glucosidase (Oryza sativa, rice) (UniProt Q653V4). The test is described as follows: Counterscreen for Glucocerebrosidase Inhibitors: qHTS Assay for Rice alpha-Glucosidase at pH 5.0 (AID 997).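 Note: 0% = full activity with enzyme and -100% = basal without enzyme.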 The procedure, abridged: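 Rice alpha-glucosidase (4 nM final) with 400 uM 4-methylumbelliferyl-alpha-D-glucopyranoside in citrate buffer pH 5.0, 20 min at room temperature, stopped at pH 10; fluorescence 365/440 nm, compounds 0.7 nM–77 uM, AC50 from Hill fits.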

Test [11] addresses Alpha-galactosidase (Coffea arabica) (UniProt Q42656). Description: Counterscreen for Glucocerebrosidase Inhibitors: qHTS Assay for Coffee Bean alpha-Galactosidase at pH 5.9 (AID 998).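 Note: plate controls were uninhibited enzyme for no effect and no-enzyme basal signal for full effect.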 The procedure, abridged: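 Compounds were titrated from 0.7 nM to 77 uM against green coffee bean alpha-galactosidase (2 nM) using 80 uM fluorogenic 4-methylumbelliferyl substrate. After 20 min at room temperature, reactions were stopped at pH 10 and read by fluorescence.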

Test [12] can be described thus: Stat Signaling Pathway (AID 446; active = well fitted curve in either direction with a large enough effect, not every such curve was filed as active;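 note: ME-180 cervical cancer cells given 40 pM IL-6 alongside compound; SIE-controlled beta-lactamase reporter measured as 460/530 nm FRET emission ratio; % is set by controls: 0 for no effect and ±100 for the full control effect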). The procedure, abridged: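 IL-6/STAT signaling read in ME-180 cells via an SIE beta-lactamase reporter. Stimulus was 40 pM IL-6 (its AC50) for 5 hrs, so both activation and inhibition register.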
For test [13], the target named is Glucocorticoid receptor (Homo sapiens) (UniProt P04150). Description: GR-GFP Redistribution (AID 450;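 active = compounds whose dose series gives a full or clear partial fitted curve of increased nuclear translocation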; note: potency is the fitted concentration of half-maximal effect). As to conditions: U2OS GR-GFP nuclear translocation, laser cytometry, 2 h.
Glucocorticoid receptor (Homo sapiens), sequence (P04150 whole entry, looked up): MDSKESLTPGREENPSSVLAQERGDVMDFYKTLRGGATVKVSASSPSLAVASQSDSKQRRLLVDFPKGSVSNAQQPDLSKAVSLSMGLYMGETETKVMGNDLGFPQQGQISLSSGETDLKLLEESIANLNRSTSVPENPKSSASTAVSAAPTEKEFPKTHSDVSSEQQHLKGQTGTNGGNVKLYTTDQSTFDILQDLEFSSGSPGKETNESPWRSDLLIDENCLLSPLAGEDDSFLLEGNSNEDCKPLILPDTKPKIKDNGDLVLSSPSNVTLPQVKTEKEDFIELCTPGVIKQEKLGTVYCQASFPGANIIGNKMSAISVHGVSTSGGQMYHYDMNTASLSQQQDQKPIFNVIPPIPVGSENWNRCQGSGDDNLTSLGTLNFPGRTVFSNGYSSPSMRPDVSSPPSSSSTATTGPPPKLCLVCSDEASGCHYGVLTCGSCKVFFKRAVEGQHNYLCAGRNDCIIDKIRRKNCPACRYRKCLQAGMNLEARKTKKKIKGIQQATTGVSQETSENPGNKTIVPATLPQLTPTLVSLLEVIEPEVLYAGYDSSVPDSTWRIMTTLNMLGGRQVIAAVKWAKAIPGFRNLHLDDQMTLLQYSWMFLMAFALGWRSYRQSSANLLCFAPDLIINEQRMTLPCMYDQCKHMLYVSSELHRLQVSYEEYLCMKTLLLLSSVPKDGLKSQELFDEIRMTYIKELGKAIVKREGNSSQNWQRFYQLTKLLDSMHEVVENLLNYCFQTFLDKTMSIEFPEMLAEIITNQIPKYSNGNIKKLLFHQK

Unmarked numbers belong to inactive results. Results filed as inconclusive are left out. Active and inactive are the calls of the source. Unless noted, calls come from the whole dose curve; as a rule, active = well fitted curve in the direction sought with a large enough effect; inconclusive = small, poorly fitted or top-dose-only effect, or another doubt; inactive = no such curve, though single readings can be large; an effect the other way counts as inactive or inconclusive. Where only a bound is given, the exact number is not on record here.

3',5'-cyclic-AMP phosphodiesterase 4B (Homo sapiens), sequence (Q07343 whole entry, looked up): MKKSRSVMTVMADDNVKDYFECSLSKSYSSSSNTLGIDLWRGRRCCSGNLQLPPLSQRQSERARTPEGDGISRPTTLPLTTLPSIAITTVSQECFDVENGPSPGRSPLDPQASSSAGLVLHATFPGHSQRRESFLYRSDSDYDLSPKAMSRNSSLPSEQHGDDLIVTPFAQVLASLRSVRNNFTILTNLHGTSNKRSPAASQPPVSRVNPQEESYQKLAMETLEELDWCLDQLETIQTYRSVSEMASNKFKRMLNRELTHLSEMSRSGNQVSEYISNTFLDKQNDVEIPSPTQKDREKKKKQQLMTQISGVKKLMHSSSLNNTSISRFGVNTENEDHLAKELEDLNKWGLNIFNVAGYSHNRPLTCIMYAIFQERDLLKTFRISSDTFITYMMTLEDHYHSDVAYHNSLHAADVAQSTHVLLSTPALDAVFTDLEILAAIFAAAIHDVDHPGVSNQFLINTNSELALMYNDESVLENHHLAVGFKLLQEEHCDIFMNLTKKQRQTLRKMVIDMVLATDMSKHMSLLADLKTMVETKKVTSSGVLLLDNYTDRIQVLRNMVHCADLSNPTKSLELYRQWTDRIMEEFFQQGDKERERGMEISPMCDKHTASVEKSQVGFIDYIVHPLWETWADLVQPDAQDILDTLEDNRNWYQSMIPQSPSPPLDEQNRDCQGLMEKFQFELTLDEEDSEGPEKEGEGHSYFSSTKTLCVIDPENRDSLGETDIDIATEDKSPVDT
Guanine nucleotide-binding protein G(i) subunit alpha-1 (Homo sapiens), sequence (P63096 whole entry, looked up): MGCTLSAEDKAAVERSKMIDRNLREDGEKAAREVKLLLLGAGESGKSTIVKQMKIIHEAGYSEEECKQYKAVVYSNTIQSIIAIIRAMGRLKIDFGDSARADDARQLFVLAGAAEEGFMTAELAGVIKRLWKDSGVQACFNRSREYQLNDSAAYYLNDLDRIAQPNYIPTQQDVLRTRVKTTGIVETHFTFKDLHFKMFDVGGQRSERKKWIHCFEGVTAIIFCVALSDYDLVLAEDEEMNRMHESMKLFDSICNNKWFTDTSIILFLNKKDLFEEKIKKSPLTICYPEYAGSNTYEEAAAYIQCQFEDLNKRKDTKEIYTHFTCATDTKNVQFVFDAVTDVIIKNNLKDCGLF

`C[C@@H]1O[C@@H](O[C@H]2C[C@@H](O)[C@]3(CO)[C@@H]4[C@@H](O)C[C@]5(C)[C@H](C6=CC(=O)OC6)CC[C@@]5(O)[C@H]4CC[C@@]3(O)C2)[C@H](O)[C@H](O)[C@@H]1O`: in test [1], the activity change, negative = inhibition was -76.4% [at 38 µM] (active). For the same molecule, the molecule was called inactive in test [2], in test [3], in [5], in test [7], in test [8] and in test [9]. In addition, the result in test [10] and in test [11] was inactive. Moreover, the Potency result in test [4] and in test [6] was “inactive” each time.
On to `CCOc1ccc(-n2c(O)c(C=Nc3ccc(N(CC)CC)cc3)c(=O)[nH]c2=O)cc1`, for which the molecule was classed as inactive in test [12]. Besides, the Potency in test [13] is greater than 20.6 µM.
